Consider 18 compounds from PubChem BioAssay (EPA / NIEHS).

Where “and” joins values, the source holds several entries; their conditions need not be identical. Equal entries are not always repeated. A structure can be active in one record and inactive in another. Calls of active or inactive are those of the source. How the source made its calls: active means hit-call score of the fitted dose curve at least 0.9, where 1 is the maximum; inactive means score below 0.9.

As usually defined, the AC50 is the concentration giving half of the maximal activity seen.

Read-out in assay [1]: Human Leukocyte Antigen - DR isotype (HLADR), HLA-DRA (gene 3122)
The experiment in a line: BSK_BE3C_HLADR: BioMAP Diversity Plus: BE3C Assay for Human Leukocyte Antigen - DR isotype (HLADR) Biomarker Activity (AID 2283032). The following applies: primary human bronchial epithelial cells; actives raise or lower the signal. An outline of the steps:
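Primary human bronchial epithelial cells (BE3C); 24 h chemical exposure; HLA-DR by ELISA; bidirectional curve fit vs DMSO baseline.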

Read-out in assay [2]: Vascular cell adhesion molecule 1 (VCAM1), VCAM1 (gene 7412)
Put plainly: BSK_4H_VCAM1: BioMAP Diversity Plus: 4H Assay for Vascular cell adhesion molecule 1 (VCAM1) Biomarker Activity (AID 2283033).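 On outcome: cell-surface VCAM-1 protein measured by ELISA.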 The following applies: primary human endothelial cells (HUVEC); actives raise or lower the signal. In a few lines:
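HUVEC, 24 h post-dose; VCAM-1 by ELISA. Bidirectional curve fit vs DMSO baseline. Parallel SRB total-protein stain (0.1% SRB after 10% TCA fixation, 560 nm) for cytotoxicity.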

Read-out in assay [3]: Interferon-gamma inducible Protein 10 (IP10), CXCL10 (gene 3627)
The experiment in a line: BSK_BE3C_IP10: BioMAP Diversity Plus: BE3C Assay for Interferon-gamma inducible Protein 10 (IP10) Biomarker Activity (AID 2283034). The following applies: primary human bronchial epithelial cells; actives raise or lower the signal. An outline of the steps: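 ELISA readout of IP-10 in BE3C system: primary human bronchial epithelial cells, 24 h post-dosing; bidirectional curve fit vs DMSO baseline.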

Read-out in assay [4]: Monokine induced gamma interferon (MIG), CXCL9 (gene 4283)
Put plainly: BSK_BE3C_MIG: BioMAP Diversity Plus: BE3C Assay for Monokine induced gamma interferon (MIG) Biomarker Activity (AID 2283035).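 On outcome: MIG protein measured by ELISA in BE3C cultures after 24 h of dosing.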 The following applies: primary human bronchial epithelial cells; actives raise or lower the signal. An outline of the steps:
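Dose cells (human primary bronchial epithelial), incubate 24 h, quantify MIG by ELISA, then fit concentration–response in both directions relative to DMSO control.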

Read-out in assay [5]: Plasminogen activator inhibitor-1 (PAI1), SERPINE1 (gene 5054)
Put plainly: BSK_BE3C_PAI1: BioMAP Diversity Plus: BE3C Assay for Plasminogen activator inhibitor-1 (PAI1) Biomarker Activity (AID 2283037). The following applies: primary human bronchial epithelial cells; actives raise or lower the signal. An outline of the steps: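 ELISA read-out of PAI-1 from human bronchial epithelial primary cells, 24 h post-dosing; bidirectional curve fit vs DMSO baseline, gain or loss of signal scored.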

Read-out in assay [6]: urokinase plasminogen activator (uPA), PLAU (gene 5328)
Put plainly: BSK_BE3C_uPA: BioMAP Diversity Plus: BE3C Assay for urokinase plasminogen activator (uPA) Biomarker Activity (AID 2283038).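 On outcome: uPA protein level quantified by ELISA in cell cultures; uPA read one day after compound addition.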 Conditions: primary human bronchial epithelial cells; actives raise or lower the signal. An outline of the steps:
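Bronchial epithelial cells (human, primary); chemical 24 h; uPA by ELISA; bidirectional fit vs DMSO. SRB (0.1%, after 10% TCA fixation, 560 nm) in parallel cultures for cytotoxicity.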

Read-out in assay [7]: Interleukin-6 (IL6), IL6 (gene 3569)
The experiment in a line: BSK_CASM3C_IL6: BioMAP Diversity Plus: CASM3C Assay for Interleukin-6 (IL6) Biomarker Activity for (AID 2283040). The following applies: primary human coronary artery smooth muscle cells; actives raise or lower the signal.

Read-out in assay [8]: Tissue plasminogen activator (tPA), PLAT (gene 5327)
The experiment in a line: BSK_BE3C_tPA: BioMAP Diversity Plus: BE3C Assay for Tissue plasminogen activator (tPA) Biomarker Activity (AID 2283041).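 On outcome: tPA level quantified by ELISA one day after compound addition.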 Conditions: primary human bronchial epithelial cells; actives raise or lower the signal. In a few lines: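 ELISA read-out of tPA on human primary bronchial epithelial cells, 24 h post-dosing; bidirectional fit vs DMSO negative control/baseline.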

Read-out in assay [9]: Interleukin-8 (IL8), CXCL8 (gene 3576)
The experiment in a line: BSK_CASM3C_IL8: BioMAP Diversity Plus: CASM3C Assay for Interleukin-8 (IL8) Biomarker Activity (AID 2283042).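 Further: IL-8 protein level quantified by ELISA.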 The following applies: primary human coronary artery smooth muscle cells; actives raise or lower the signal.

Read-out in assay [10]: Transforming growth factor beta 1 (TGFb1), TGFB1 (gene 7040)
The experiment in a line: BSK_BE3C_TGFb1: BioMAP Diversity Plus: BE3C Assay for Transforming growth factor beta 1 (TGFb1) Biomarker Activity (AID 2283036;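 on outcome: TGF-b1 protein level measured by ELISA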). The following applies: primary human bronchial epithelial cells; actives raise or lower the signal. An outline of the steps: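 Read-out: ELISA for TGF-b1 in primary human bronchial epithelial cultures, 24 h post-dose. Bidirectional curve fitting vs DMSO control; gain or loss of signal both scored.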

Consider `O=C(c1ccc(O)cc1)c1ccc(O)cc1O`, for which the concentration at half-maximal activity (AC50) was 20 µM (active) in assay [1]; 13.2 µM (active) and 12.6 µM (active) in assay [5]. In addition, the outcome in assay [1], in assay [2], in assay [3], in assay [4], in [6] and in [7] was inactive. Besides, the result in assay [8] and in assay [9] was inactive.
With `O=Nc1ccc(O)cc1`, the outcome in [1], in assay [2], in assay [3], in [4], in assay [10] and in assay [5] was inactive. The outcome in [6], in assay [7], in assay [8] and in assay [9] was inactive.
As for `c1ccc(-c2ccccn2)nc1`, the outcome in [1], in assay [2], in [3], in assay [4], in [10] and in [5] was inactive. Besides, the outcome in assay [6], in [7], in [8] and in [9] was inactive.
As for `CCCCCCCCc1ccc(Nc2ccc(CCCCCCCC)cc2)cc1`, the outcome in assay [1], in assay [2], in [3], in assay [4], in assay [10] and in [5] was inactive. Moreover, the result in assay [6], in assay [7], in assay [8] and in assay [9] was inactive.
`CCCCC(CC)COC(=O)c1ccccc1O` (centres undefined): the outcome in assay [1], in [3], in assay [4], in [10], in assay [5] and in assay [6] was inactive. Besides, the outcome in assay [7], in assay [8] and in [9] was inactive. Besides, the AC50 in assay [2] was 14.9 µM (active).
With `COCc1c(C(C)C)nc(C(C)C)c(/C=C/[C@@H](O)C[C@@H](O)CC(=O)O)c1-c1ccc(F)cc1`, the result in [1], in assay [2], in assay [3], in assay [4], in [10] and in assay [5] was inactive. Also, the result in assay [6], in assay [7] and in assay [8] was inactive. In addition, the AC50 in [9] was 0.0375 µM (active).
Turning to `CCO[Si](CCCN=C=O)(OCC)OCC`, the outcome in assay [1], in [2], in assay [3], in [4], in [10] and in assay [5] was inactive. Besides, the outcome in assay [6], in assay [7], in assay [8] and in [9] was inactive.
Turning to `CN1C(=O)N(C)C(O)C1O` (centres undefined), the result in [1], in assay [2], in assay [3], in assay [4], in [5] and in assay [6] was inactive. Also, the result in assay [7], in [8] and in assay [9] was inactive.
Turning to `COc1ccc2nc(N)sc2c1`, the outcome in assay [1], in [2], in assay [3], in [4], in [10] and in [5] was inactive. Also, the outcome in assay [6], in assay [7], in assay [8] and in assay [9] was inactive.
For the compound `N#[N+]c1ccc2c(S(=O)(=O)[O-])cccc2c1O`, the outcome in [1], in assay [2], in assay [3], in [4], in assay [10] and in assay [5] was inactive. Further, the result in assay [6], in [7], in assay [8] and in [9] was inactive.
Consider `C=CC(=O)OCC(Br)CBr` (centres undefined), for which the AC50 in assay [1] was 14.4 µM (active); in assay [2] it was 20 µM (active); in assay [3], 23.3 µM (active); in [4], 31.4 µM (active); in assay [7], 26 µM (active); in [9] it was 30.4 µM (active). Besides, the result in assay [10], in assay [5], in assay [6] and in assay [8] was inactive.
As for `CCCCCCCCCCCCCCCC[N+](C)(C)CC`, the AC50 was 2.28 µM (active) in [1]; 1.9 µM (active) in assay [2]; 2.19 µM (active) in [3]; 9.57 µM (active) in assay [4]; 0.599 µM (active) in assay [10]; 10.4 µM (active) in [5]. In addition, the AC50 is 2.25 µM (active) in [6], 4.5 µM (active) in assay [7], 0.797 µM (active) in assay [8] and 5.98 µM (active) in assay [9].
In the case of `CC1OC1C1CCC2(C)OC2C1` (centres undefined), the outcome in assay [1], in assay [2], in [3], in assay [4], in assay [10] and in assay [5] was inactive. The outcome in assay [6], in [7], in assay [8] and in assay [9] was inactive.
Consider `O=C(Cl)c1cc(C(=O)Cl)cc(C(=O)Cl)c1`, for which the concentration at half-maximal activity (AC50) in assay [1] was 28.8 µM (active); in assay [2], 14.8 µM (active); in assay [3], 30.4 µM (active); in assay [4], 39.1 µM (active); in [5], 26.7 µM (active); in assay [6], 20 µM (active). Also, the half-maximal activity concentration (AC50) in assay [7] was 26.1 µM (active); in assay [8], 31.8 µM (active); in assay [9], 30.3 µM (active). Besides, the result in [10] was inactive.
For the compound `CCCCNc1ccc(NCCCC)c2c1C(=O)c1ccccc1C2=O`, the AC50 in assay [1] was 5 µM (active); in assay [3], 4.33 µM (active); in [10] it was 5 µM (active); in assay [6], 5 µM (active). In addition, the outcome in [2], in assay [4], in [5], in assay [7], in assay [8] and in assay [9] was inactive.
In the case of `C/C=C\C/C=C/CCCCCCCCOC(C)=O`, the values for the AC50 in assay [1], in assay [2] and in [3] were 25.7 µM (active), 29.3 µM (active) and 20 µM (active), respectively. The result in assay [4], in assay [10], in assay [5], in assay [6], in assay [7] and in assay [8] was inactive. Also, the outcome in assay [9] was inactive.
For `CC(C)(c1cc(Br)c(OCCO)c(Br)c1)c1cc(Br)c(OCCO)c(Br)c1`, the outcome in assay [1], in assay [4], in [10], in assay [5], in [6] and in assay [7] was inactive. Moreover, the result in assay [8] and in assay [9] was inactive. Also, the concentration at half-maximal activity (AC50) in assay [2] is 11.4 µM (active); in assay [3], 4.54 µM (active).
As for `CC(C)C(=O)C(C)C`, the outcome in assay [1], in assay [2], in [3], in [4], in assay [10] and in assay [5] was inactive. Besides, the outcome in [6], in assay [7], in assay [8] and in [9] was inactive.
